Screening data (PubChem)
RGS16-Gao HTS: modulators of RGS16 binding to Galphao, primary screen, biochemical, human proteins, multiplexed bead flow cytometry. Regulator of G-protein signaling 16 (Homo sapiens) + Guanine nucleotide-binding protein …. bead-based flow cytometry RGS16-Galphao binding, fluorescence; actives lie on both sides. binding response (% of control), % at 10 µM. 220,000 tested, 0.38% active. AID 1441, 2008;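 also: Galphao activated by GDP with aluminum fluoride before binding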
Target sequence (O15492 whole entry, looked up): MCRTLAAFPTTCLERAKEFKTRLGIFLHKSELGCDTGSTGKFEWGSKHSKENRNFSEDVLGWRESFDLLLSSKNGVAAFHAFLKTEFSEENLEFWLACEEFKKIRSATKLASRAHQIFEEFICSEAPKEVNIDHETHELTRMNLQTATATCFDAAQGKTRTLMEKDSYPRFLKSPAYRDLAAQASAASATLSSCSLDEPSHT
Target sequence (P09471 whole entry, looked up): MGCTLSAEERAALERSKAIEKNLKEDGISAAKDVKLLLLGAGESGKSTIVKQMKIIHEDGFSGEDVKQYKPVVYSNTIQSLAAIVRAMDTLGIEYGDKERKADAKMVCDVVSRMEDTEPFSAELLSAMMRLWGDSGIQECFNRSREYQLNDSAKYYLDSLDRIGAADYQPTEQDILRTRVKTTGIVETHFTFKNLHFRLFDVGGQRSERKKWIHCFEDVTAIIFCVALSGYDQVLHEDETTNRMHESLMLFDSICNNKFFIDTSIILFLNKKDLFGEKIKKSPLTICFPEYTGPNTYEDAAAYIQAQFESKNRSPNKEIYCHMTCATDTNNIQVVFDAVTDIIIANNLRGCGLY
Avidin fluor: green autofluorescence of compounds with avidin beads – biophysical, 488/530 nm, flow cytometry, artefact control, profiling panel | compound fluorescence 488/530 nm; active compounds read high | fluorescence (KMESF) at 10 µM | 220,000 tested, 0.38% active | AID 1775, 2009; in the data active = fluorescence above about 47
RGS7-Gao: RGS7-Galphao binding modulators, primary screen, biochemical, multiplexed bead flow cytometry; AID 1439, 2008; actives lie on both sides; binding response (% of control), % at 10 µM; 220,000 tested, 0.35% active; in the data active = binding response below about 49% or above about 150%; inconclusive = no clear call, values can overlap the other calls; inactive = in between;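 also: fluorescent Galphao held in activated GDP-AlF4 state binding bead-coupled RGS7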
Target sequence (P09471 whole entry, looked up): as above
GSH fluor: compound fluorescence on glutathione beads, profiling panel, artefact control, biophysical, 488/530 nm, flow cytometry | 190,000 tested, 0.25% active | fluorescence (KMESF) at 10 µM | AID 1776, 2009 | GSH beads flow cytometry, compound fluorescence 488/530 nm; active compounds read high; in the data active = fluorescence above about 89;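 also: glutathione beads carrying GST-tagged Bcl family fusion proteins plus one bare bead set; values are compound well signal with DMSO vehicle wells as background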
RGS8-Gao reg: RGS8-Galphao binding modulators, primary screen, biochemical, multiplexed bead flow cytometry; Guanine nucleotide-binding protein G(o) subunit alpha (Homo sapiens), P09471; actives lie on both sides; response (percent of control binding), % at 10 µM; 220,000 tested, 0.34% active; in the data active = response below about 60% or above about 140%; inactive = in between;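 also: Galphao activated as the GDP aluminium fluoride complex binding bead-coupled RGS8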
RGS4-Gao reg: modulators of RGS4 binding to Galphao, primary screen, biochemical, multiplexed bead flow cytometry. 220,000 tested, 0.33% active. Guanine nucleotide-binding protein G(o) subunit alpha (Homo sapiens), P09471. actives lie on both sides. binding response (% of control), % at 10 µM; in the data active = binding response below about 49% or above about 150%; inactive = in between;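 also: fluorescent Galphao activated with aluminum fluoride binding bead-coupled RGS4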
RGS-Gao: modulators of RGS–Galpha-o binding, primary screen, biochemical, multiplexed beads, flow cytometry, RGS4/7/8/16/19. shares compounds with RGS16-Gao HTS. multiplexed bead flow cytometry. RGS4–Galpha-o binding response, % at 10 µM. 1,600 tested, 99% active. AID 1504, 2009;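 also: fluorescently labeled Galpha-o bound to GDP with aluminium fluoride binding biotinylated RGS beads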
Avidin counter: disruption of biotin probe capture by avidin, counter-screen for RGS protein interaction modulators, biochemical, flow cytometry, bead-based; shares compounds with RGS16-Gao HTS; inhibition, % at 10 µM; streptavidin beads, fluorescein-biotin binding; AID 1783, 2009; 1,700 tested, under 10 active;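 active = inhibition above 50%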;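 also: median green fluorescence of gated singlet beads compared with DMSO control wells; 0% = DMSO wells and 100% = complete loss of bead fluorescence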
RGS8-Gao confirm: RGS8-Galphao binding modulators, confirmation, biochemical, multiplexed bead flow cytometry, single concentration; shares compounds with RGS16-Gao HTS; bead-based flow cytometry RGS8-Galphao binding, fluorescence; actives lie on both sides; binding response (% of control), % at 10 µM; 1,700 tested, 3% active; in the data active = binding response below about 72% or above about 130%; inactive = in between;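 also: Galphao activated as GDP AlF4 complex before binding bead RGS8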
RGS7-Gao confirm: RGS7-Galphao binding modulators, confirmation, biochemical, multiplexed bead flow cytometry, single concentration. AID 1837, 2009. shares compounds with RGS16-Gao HTS. response (percent of control binding), % at 10 µM. 1,700 tested, 7.8% active. bead-based flow cytometry RGS7-Galphao binding; actives lie on both sides; in the data active = response below about 75% or above about 130%; inactive = in between;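 also: fluorescent Galphao activated with GDP and aluminum fluoride binding bead-coupled RGS7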
RGS16-Gao conf: modulators of RGS16-Galphao protein binding, confirmation, biochemical, single concentration, multiplexed bead flow cytometry | shares compounds with RGS16-Gao HTS | bead-based flow cytometry; actives lie on both sides | response (% of control binding), % at 10 µM | 1,700 tested, 4% active; in the data active = response below about 74% or above about 130%; inactive = in between;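 also: Galphao activated as the GDP aluminium fluoride complex binding bead-coupled RGS16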
RGS4-Gao confirm: modulators of RGS4-Galphao protein binding, confirmation, biochemical, single concentration, multiplexed bead flow cytometry; actives lie on both sides; 1,700 tested, 4% active; shares compounds with RGS16-Gao HTS; binding response (% of control), % at 10 µM; in the data active = binding response below about 74% or above about 130%; inactive = in between
RGS19-Gao single: regulators of RGS19-Galphao binding, confirmation, biochemical, single point, multiplexed bead flow cytometry. shares compounds with RGS16-Gao HTS. bead-based flow cytometry RGS19-Galphao binding; actives lie on both sides. response (percent of control binding), % at 10 µM. 1,700 tested, 5% active. AID 1841, 2009; in the data active = response below about 50% or above about 160%; inactive = in between;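 also: 100% = no compound control and 0% = blank background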
Numbers without * were called inactive; ? = inconclusive; . = no result shown; + = active, no number; [ ] = dose if it differs, or a comment. This is a sample that favours compounds with a hit; in the whole collection about 1.2% have one here. Unless noted, no rule for the calls is given here.

SMILES	RGS16-Gao HTS	Avidin fluor	RGS7-Gao	GSH fluor	RGS8-Gao reg	RGS4-Gao reg	Avidin counter	RGS8-Gao confirm	RGS7-Gao confirm	RGS16-Gao conf	RGS4-Gao confirm	RGS19-Gao single	others
CCCc1nc2oc3c(NCCOCCO)ncnc3c2c2c1COC(C)(C)C2	162	20	173*[activator]	27	127	165*[activator]	-2	101	102	96	100	76
CCN1CCN(C(=S)c2ccc(OCC(=O)N3CCOCC3)cc2)CC1	5.2*	-2	8.8*	20	17*	8.1*	0	108	100	110	102	132
CCC(Oc1cc(Cl)ccc1Cl)C(=O)NNC(=O)CCC(=O)O (stereo unspecified)	13*	1	81	11	60	80	0	98	104	100	101	85	RGS-Gao=80*
CC(C)(C)NC(=O)NC(=O)CN1CCN(c2ncc(C(F)(F)F)cc2Cl)CC1	.	.	.	41	.	.	0	98	89	92	94	94
CC(C)(O)C1=NOC(c2ccccc2)C1 (stereo unspecified)	114	200*	338*[activator]	25	99	133	0	103	102	102	103	109	RGS-Gao=133*
COc1ccccc1NS(=O)(=O)c1cc(NC(=O)c2ccncc2)ccc1N1CCOCC1	22*	2	94	7	76	95	-1	97	102	100	98	87	RGS-Gao=95*
O=C(CSc1nnc2n1CCCN2)c1ccc(Cl)cc1	88	-5	-278*	11	-19*	+[activator]	2	100	104	102	105	100
COc1cc(S(=O)(=O)N2CCN(C(=O)c3ccccc3)CC2)c(OC)cc1Br	102	10	100	15	99	100	.	.	.	.	.	.
CCOc1ccc(-n2nc3c(SCCN4CCCC4)nnc(C)c3c2C)cc1	202*[activator]	40	210*[activator]	12	121	183*[activator]	0	99	88	97	91	92
O=C(CSc1nnc(CCCO)n1-c1ccccc1)Nc1nccs1	99	15	105	14	99	98	.	.	.	.	.	.
Cn1c(-c2ccc(F)cc2)cnc1NCc1cc2c(cc1[N+](=O)[O-])OCO2	110	15	104	9	104	103	.	.	.	.	.	.
O=C(NCCO)Nc1ccc2nc(-c3ccco3)c(-c3ccco3)nc2c1	17*	-1	40*	9	48*	66	.	.	.	.	.	.	RGS-Gao=66*
COCCSc1ccccc1C(=O)N1CCCC(C)C1 (stereo unspecified)	102	9	?	17	101	102	.	.	.	.	.	.
Cc1ccccc1NC(=O)CN1C(=O)NC2(CCCCC2)C1=O	.	.	.	42	.	.	0	95	98	94	94	90
O=C(NC1CCCCC1)c1cccc(Cn2cc(Cl)cn2)c1	101	18	99	35	99	102	.	.	.	.	.	.
OCc1nc2ccccc2n1CCCOc1ccc(Br)cc1	-3.6*	-4	1.2*	40	7.0*	-3.9*	2	101	104	102	104	105
Cc1ccc2c(c1C)OC(=O)CC2(C)C	106	15	99	10	102	100	.	.	.	.	.	.
Cc1nn(C(C)C(=O)NCCCc2ccccc2)c(=O)c2cc3occc3n12 (stereo unspecified)	167	9	139	25	.	134	-2	93	88	95	93	80
CCOc1cc(CNC2CCCC2)c(Cl)cc1OCC(=O)Nc1ccccc1	105	11	?	18	104	106	.	.	.	.	.	.
O=C(Nc1ccc(Cl)c(Cl)c1)OCCNC(=O)c1ccncc1	104	11	?	11	81	96	0	103	106	105	104	92
COC(=O)c1sccc1NC(=O)c1c(C)noc1C	92	33	97	10	96	97	.	.	.	.	.	.
O=C(Nc1ccccn1)NC1CCCCC1	.	.	.	32	.	199*[activator]	0	101	102	102	104	111
NC(=O)CN(c1ccc([N+](=O)[O-])cc1)S(=O)(=O)c1ccccc1	103	24	102	11	104	100	.	.	.	.	.	.
CCCSc1nnc2c(n1)OC(c1cccn1C)N(C(C)=O)c1ccccc1-2 (stereo unspecified)	108	10	103	25	105	104	.	.	.	.	.	.
COc1ccc(C2C(C#N)=C(C)NC3=C2C(=O)CC(C)(C)C3)c(OC)c1 (stereo unspecified)	104	6	98	29	102	100	.	.	.	.	.	.
